Compound activity: PubChem, National Center for Advancing Translational Sciences (NCATS)
Rab9 prom act = Rab9 promoter activation; AID 485297; Huh7 Rab9 promoter-luciferase reporter, luminescence, 24 h; 320,000 tested, 2.8% active; Potency, µM (highest dose often 9.22 µM), inactives show at the highest dose activation, negative = inhibition, actives largely listed as activators; note: % of control where 0% means no effect; nearly all actives have a fitted effect of over 60% in size
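Quantitative HTS format; Huh7 Rab9-luciferase reporter cells (1500/well) receive compound 2 h post-plating, incubate 24 h at 37 °C, then get luciferase reagent for 10 min before luminescence reading.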
SMN2 splice enh = increases expression of the SMN2 splice variant; 210,000 tested, 2.8% active; Potency, µM (series often up to 46.1 µM), without a hit: at the top dose activity change, positive = activation, hits mostly activators; AID 1458; HEK293 SMN2-luciferase splicing reporter, luminescence, 30-36 h; note: % of control where 0% means no effect; nearly all actives have a fitted effect of over 55% in size
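HEK293 cells carry an SMN2 minigene-luciferase reporter in which exon 7 inclusion puts luciferase in frame. Cells were seeded at 2000 cells/well, attached for 10-12 hours, then exposed to compounds for 30-36 hours at 37C before ONE-Glo luminescence.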
ELG1 genotox = inducers of genotoxicity in HEK293T ELG1-luciferase cells; HEK293T ELG1-luciferase reporter, luminescence, 16 h; Potency, µM (top dose mostly 46 µM), without a hit: at the top dose activity change, positive = activation, actives largely listed as activators; 330,000 tested, 1.3% active; note: % of control where 0% means no effect; nearly all actives have a fitted effect of over 60% in size
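ELG1-luciferase HEK293T cells, 2,000/well; compound pinned in; 16 hr, 37 °C, 5% CO2; ONE-Glo, 30 min RT; luminescence on CCD imager.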
ELG1 DNA repair = ELG1-dependent DNA repair inhibition. HEK293T ELG1-luciferase reporter, luminescence, 16 h; DNA damage induced by 5-fluorouridine. Potency, µM (titrated, usually from 46.1 µM), without a hit: at the highest dose activity change, negative = inhibition, usual class: inhibitors. 330,000 tested, 2.3% active. AID 504467; note: % is set by controls: 0 for no effect and ±100 for the full control effect; nearly all actives have a fitted effect of over 55% in size
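5-Fluorouridine DNA damage + compound/DMSO, 2,000 cells/well, 16 h, 37 °C/5% CO2. ONE-Glo, 30 min RT, luminescence. Readout = decrease in reporter signal.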
FLuc counter = firefly luciferase modulation, counter-screen for miR-21 project. P08659. purified FLuc, Km substrates, luminescence inhibition. Potency, µM (top dose mostly 57.5 µM), inactives show top-dose activity change, negative = inhibition, most hits filed as inhibitors. 360,000 tested, 6.9% active;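 note: plate controls were vehicle for no effect and reference inhibitor for full effect; nearly all actives have a fitted effect of over 55% in size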
Target sequence (P08659 whole entry, looked up): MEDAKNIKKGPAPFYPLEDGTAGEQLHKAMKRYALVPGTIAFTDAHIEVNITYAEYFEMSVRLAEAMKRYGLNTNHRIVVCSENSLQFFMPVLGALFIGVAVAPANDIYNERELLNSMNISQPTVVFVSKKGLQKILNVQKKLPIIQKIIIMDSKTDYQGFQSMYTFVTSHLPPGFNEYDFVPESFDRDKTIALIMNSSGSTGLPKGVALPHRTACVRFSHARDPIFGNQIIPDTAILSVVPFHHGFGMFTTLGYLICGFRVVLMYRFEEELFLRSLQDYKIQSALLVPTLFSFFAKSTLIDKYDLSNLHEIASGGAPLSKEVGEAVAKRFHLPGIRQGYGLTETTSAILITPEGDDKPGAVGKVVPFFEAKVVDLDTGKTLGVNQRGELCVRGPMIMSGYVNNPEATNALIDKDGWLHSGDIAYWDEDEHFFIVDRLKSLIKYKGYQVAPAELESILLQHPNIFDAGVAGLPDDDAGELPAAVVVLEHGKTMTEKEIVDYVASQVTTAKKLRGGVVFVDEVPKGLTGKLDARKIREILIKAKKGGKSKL
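Purified P. pyralis luciferase (10nM final) with 10uM D-luciferin and 10uM ATP (Km levels) in 50mM Tris acetate pH 7.5, 10mM Mg acetate, 0.01% Tween-20, 0.05% BSA; qHTS 6-point titration, ~60 µM downward; luminescence read.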
NPC1 prom act = activators of NPC1 promoter | Potency, µM (top dose mostly 9.22 µM), for inactives: at the top dose activation, hits mostly activators | Huh7 NPC1 promoter luciferase reporter, 24 h | 320,000 tested, 2.4% active; note: % of control where 0% means no effect; nearly all actives have a fitted effect of over 60% in size
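Cells: Huh7 expressing luciferase under the NPC1 promoter, 1500/well. Seeded 2 h, compound added, incubated 24 h at 37 °C. Luciferase reagent, 10 min ambient, then luminescence.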
Starred values were filed as active, the others as inactive; ? = inconclusive; nt = no result given; [ ] = dose if it differs, or a comment. Hits are enriched below; roughly 9.2% of the tested compounds scored in any of these assays. Calls come from the whole dose curve; as a rule, active = well fitted curve in the direction sought with a large enough effect; inconclusive = small, poorly fitted or top-dose-only effect, or another doubt; inactive = no such curve, though single readings can be large; an effect the other way counts as inactive or inconclusive. Potency is the fitted concentration of half-maximal effect.

SMILES	Rab9 prom act	SMN2 splice enh	ELG1 genotox	ELG1 DNA repair	FLuc counter	NPC1 prom act
CS(=O)(=O)N1CCc2cc(C(=O)Nc3ccc(Cl)cc3)ccc21	?	nt	9%	-20%	?	?
CC(=O)Nc1ccc(C(=O)OCc2ccccc2Br)cc1	?	9%	15%	?	?	7%
CC(=O)c1c(C)nn(-c2ccccc2)c1C	-6%	nt	0%	23%	2%	-1%
Cn1c(=O)c2[nH]c(COc3ccc(C(C)(C)C)cc3)nc2n(C)c1=O	-13%	nt	-13%	5.8µM*	?	-7%
C(=N\Nc1nc2ccccc2[nH]1)/C1CCCCC1	15%	2%	?	5%	3.4µM*	1%
Cn1cc(Br)c(-c2cccc(N3C(=O)CCCC3=O)c2)n1	1%	nt	1%	-9%	8%	-3%
COc1ccc(NC(=O)/C(C#N)=C/c2ccc(C)o2)cc1	nt	13µM*	nt	nt	2.7µM*	nt
CN(C)CC(CCC(CN(C)C)C(O)(c1ccccc1)c1ccccc1)C(O)(c1ccccc1)c1ccccc1 (stereo unspecified)	-9%	nt	-17%	18µM*	2%	-3%
CC(C)c1ccc(NC(=O)c2cccc(NC3=NC4CS(=O)(=O)CC4S3)c2)cc1 (stereo unspecified)	3%	nt	11%	?	6µM*	20%
CCc1ccc(NC(=O)Cn2nnc(C(=O)NCc3ccc(C)cc3)c2N)cc1	nt	nt	nt	nt	-1%	nt
COC(=O)c1ccc(NC(=O)CSCc2ccccc2C)cc1	-3%	6%	9%	?	?	0%
C[C@H](NC(=O)OCc1ccccc1)C(=O)NNC(=O)[C@H](Cc1ccccc1)NC(=O)OC(C)(C)C	-2%	nt	3%	?	0%	1%
COc1ccc(NC(=O)Nc2nnc(-c3ccco3)s2)cc1	1.3µM*	nt	?	?	?	0.89µM*
O=[N+]([O-])c1cccnc1N1CCN(Cc2ccc3c(c2)OCO3)CC1	0%	nt	-1%	0%	0%	3%
Cc1cccc(N=C2NN=C(c3c(C)[nH]c4ccccc34)CS2)c1	0%	-106%	-5%	?	-1%	-6%
COC(=O)c1ccc2c(=O)n(CCO)c(=S)[nH]c2c1	-2%	15%	-6%	-1%	3%	-3%
O=C(NCCSCc1ccco1)Nc1ccc(Cl)cc1	nt	?	nt	nt	11µM*	nt
Cc1c(NC(=O)c2ccc(-c3ccccc3)cc2)cccc1C(=O)O	?	nt	0.29µM*	?	0.6µM*	?
O=C(NCc1ccccn1)Nc1ccc(Cl)cc1Cl	?	nt	?	?	?	3.2µM*
Nn1c(SCC(=O)Nc2ccc3c(c2)OCO3)nnc1C1CC1	-3%	0%	-2%	1%	0%	-1%
CCc1nc2c(sc3nc4c(cc32)COC(C)(C)C4)c(=O)n1Cc1ccccc1	-13%	-34%	-5%	-5%	-10%	-6%
O=C(c1cc(-c2ccc(F)cc2)nc2ccccc12)N1CCN(C2CCS(=O)(=O)C2)CC1 (stereo unspecified)	19%	nt	0%	3%	9.5µM*	9%
S=C(NCc1ccccc1)Nc1ccc2ccccc2c1	?	nt	?	?	13µM*	2.2µM*
C/C(=N\NS(=O)(=O)c1ccc([N+](=O)[O-])cc1)c1ccc2c(c1)OCO2	6%	nt	2%	4%	-2%	-3%
CCN(C[C@H]1N[C@@](CC)(C(=O)OC)[C@H]2C(=O)N(Cc3ccccc3)C(=O)[C@@H]12)C(=O)c1ccc(C)cc1	nt	nt	-9%	8.2µM*	nt	nt
SMILES	Rab9 prom act	SMN2 splice enh	ELG1 genotox	ELG1 DNA repair	FLuc counter	NPC1 prom act
O=C(CCC(=O)N1CCN(c2ccccn2)CC1)c1ccc(Cl)s1	-2%	nt	3%	?	nt	4%
O=C(c1ccc(Cl)c(S(=O)(=O)N2CCCCCC2)c1)N1CCCCC1	6%	nt	3%	-4%	5%	0%
COc1ccc(-c2csc3ncnc(NCCO)c23)cc1	-1%	nt	-16%	?	0%	-6%
CCCN(C(=O)c1ccc(N2CCCC2=O)cc1)C1CCS(=O)(=O)C1 (stereo unspecified)	-5%	nt	1%	?	1%	-1%
COc1cc(/C=C/C(=O)c2ccc(F)cc2)cc(OC)c1OC	-15%	-71%	-28%	?	-9%	0%
O=C1/C(=C\c2cccs2)Sc2ccc3ccccc3c21	20%	15%[1.84 µM]	3.7µM*	?	0.6µM*	-3%
O=C1c2ccccc2C(=O)C1c1ccncc1	0.5µM*	7.9µM*	3.2µM*	?	3.4µM*	1.3µM*
COCCCn1c(SCC(=O)NNC(=O)c2cccc(O)c2)nnc1-c1ccncc1	-6%	nt	0%	11%	-3%	-3%
Cc1ccc(-c2nc(-c3cccnc3)no2)c(C)c1	1.8µM*	16µM*	5.2µM*	?	?	2µM*
Cc1ccc(C(=O)CN2C(=O)NC3(CCCCCC3)C2=O)c(C)c1	?	nt	16µM*	?	?	4µM*
Cc1cccc(C)c1NC(=O)c1ccc(-c2ccc(Cl)cc2Cl)o1	-11%	-3%	-30%	13µM*	-1%	6%
CC(=O)Nc1ccc(-c2cn3cc(C)ccc3n2)cc1	1µM*	4.5µM*	?	?	1.9µM*	3.2µM*
Cc1noc(-c2ccc(-c3noc(-c4cccc(Cl)c4)n3)cc2)n1	nt	nt	nt	nt	-2%	nt
CCc1nnc(NC(=O)CSc2nc(C)cc(C)c2C#N)s1	0.5µM*	11µM*	?	?	?	?
CCCn1c(SCC(=O)Nc2nc(C)c(C(=O)OC)s2)nnc1C(C)C	-3%	-9%	0%	-12%	-1%	-1%
Cc1ccc(-n2[nH]c(=O)c(-c3ccccn3)c2C)cc1	0.45µM*	nt	?	?	0.3µM*	?
CC1CCCCC1NC(=O)CN(C)S(=O)(=O)c1ccc2c(c1)c(=O)n(C)c(=O)n2C (stereo unspecified)	-3%	nt	-2%	-25%	0%	-7%
C=CCn1c(SCC(=O)NC2CCCCC2)nnc1-c1sc(N)nc1C	-1%	-1%	1%	4%	2%	0%
Cc1ccnc(Nc2nc(-c3ccc(O)c(O)c3)cs2)c1	-4%	nt	5.8µM*	?	6µM*	?
CCC(=O)Nc1ccc(S(=O)(=O)NCc2cccn2Cc2cccc(C)c2)cc1	nt	nt	nt	nt	-10%	nt
O=C(c1cc(C(F)(F)F)cc(C(F)(F)F)c1)N1CCC[C@@]2(CCN(Cc3nccs3)C2)C1	nt	-5%	nt	nt	nt	nt
COc1ccc(-n2nc3c(N4CCC(C(=O)NCc5cccc(F)c5)CC4)nnc(C)c3c2C)cc1	nt	nt	nt	nt	-8%	nt
